# CYP2C19 act: activators of human cytochrome P450 2C19; activation factor at 5 µM; recombinant CYP2C19, luciferin-H EGE luminescence; hits give high values; 0 = fully inhibited enzyme, 1 = untreated enzyme; 96,000 tested, under 10 active; P33261;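 active means activation factor of at least 2 at 5 µM in the primary screen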
# Target sequence (P33261 whole entry, looked up): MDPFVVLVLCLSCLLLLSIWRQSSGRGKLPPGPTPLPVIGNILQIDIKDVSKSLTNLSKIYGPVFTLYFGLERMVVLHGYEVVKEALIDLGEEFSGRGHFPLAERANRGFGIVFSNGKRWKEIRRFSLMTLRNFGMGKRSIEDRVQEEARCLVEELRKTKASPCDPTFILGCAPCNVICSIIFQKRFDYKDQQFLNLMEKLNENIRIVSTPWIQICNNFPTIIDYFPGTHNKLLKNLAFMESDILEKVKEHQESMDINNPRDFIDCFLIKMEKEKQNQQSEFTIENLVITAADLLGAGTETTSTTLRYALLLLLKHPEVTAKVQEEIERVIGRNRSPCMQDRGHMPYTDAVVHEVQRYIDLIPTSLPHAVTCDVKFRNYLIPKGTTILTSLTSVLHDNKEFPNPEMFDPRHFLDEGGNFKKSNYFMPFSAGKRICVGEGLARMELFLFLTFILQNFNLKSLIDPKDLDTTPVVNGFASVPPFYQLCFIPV
# Cav32 inh: inhibitors of human Cav3.2 T-type calcium channel; AID 449739; 4% of 100,000 active; B-score at 10 µM; O95180; Cav3.2-expressing cells, Fluo-4 calcium fluorescence FDSS; hits give low values;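 active means single-dose well whose peak fluorescence ratio is a statistical outlier from its plate by either plate-standardised score or position-corrected B-score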
# CYP2C9 activ: CYP2C9 (human) activation; AID 1024; recombinant CYP2C9, luciferin-H conversion, luminescence; hits give high values; factor 1 = untreated enzyme, 0 = blocked; P11712; activation factor at 5 µM; 1.4% of 96,000 active;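 active means activation factor of 2 or more for CYP2C9 at a 5 µM dose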
# CYP2C19 inhib: human CYP2C19 inhibition | CYP2C19 Supersomes, luciferin-H EGE luminescence, 30 min | 21% of 96,000 active | inhibition, % at 5 µM;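 active means CYP2C19 inhibition above a set limit at 5 µM in the primary screen, cut at about 50% in these data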
# CYP2C9 inh: inhibitors of human CYP2C9 | 20% of 96,000 active | inhibition, % at 5 µM | CYP2C9 Supersomes, luciferin-H conversion, luminescence | P11712;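 active means blocking of liver enzyme CYP2C9 beyond about 50% at 5 µM, limit read from the data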
# Hits are given with their value; . = inactive; / = no result given. This is a sample that favours compounds with a hit; in the whole collection about 27% have one here.
SMILES,CYP2C19 act,Cav32 inh,CYP2C9 activ,CYP2C19 inhib,CYP2C9 inh
COCC(=O)NC(c1ccccc1)c1ccccc1,.,.,.,.,.
COC(=O)c1sc(N2C(=O)C(O)=C(C(=O)c3ccc(C)o3)C2c2ccc(F)cc2)nc1C (stereo not given),.,-4.89,.,.,80.1
CNc1c([N+](=O)[O-])cnn1-c1ccc(Cl)cc1Cl,.,/,.,53,.
CCc1nccn1S(=O)(=O)c1ccc(OC)c(OC)c1,.,.,.,76.5,.
O=C(Nc1cc(N2CCOCC2)ncn1)NC1(C(F)(F)F)Oc2ccccc2O1,/,.,/,/,/
Cc1ccc(-c2nc3ccc(NS(=O)(=O)c4ccccc4)cc3[nH]2)o1,.,/,.,99.5,100.3
COC(=O)c1ccc(NC(=O)Cc2ccc(C)cc2)cc1,.,.,.,.,.
CC(=O)Nc1cccc(-c2nnc(SCc3ccccc3C#N)n2C)c1,.,.,.,61.8,.
O=c1cc(NC2CCCCCC2)[nH]c(=O)[nH]1,.,.,.,.,.
COc1cc(C)c(/C=C/C(C)=C/C=C/C(C)=C/C(=O)O)c(C)c1C,/,.,/,/,/
CCCCC1(C(=O)OCC)CC(CN2CCOCC2)OC1=O (stereo not given),.,.,.,.,.
CC12CC(NC(=O)N1c1cccc(C(=O)NCc3ccc4c(c3)OCO4)c1)c1cc(Cl)ccc1O2 (stereo not given),.,-3.7,.,59,79
Fc1cccc(CSc2nc3ccncc3[nH]2)c1,/,.,/,/,/
CC(C)C(CCNC(=O)CC(Cc1ccccc1)c1ccco1)c1ccco1 (stereo not given),.,-6.77,.,.,.
Cc1cccc(C)c1NC(=O)COC(=O)c1nonc1N,.,.,.,.,.
O=C(OCC(=O)N(C1CCCCC1)C1CCCCC1)c1ccncc1,.,.,.,99.4,65.1
CCn1c(CNc2ccc(Cl)cc2)nnc1SCc1ccc(C)cc1,/,-3.8,/,/,/
O=C(CSc1nc(-c2ccncc2)nn1CC(=O)N1CCCCC1)NC1CCCC1,.,.,.,64,79
COc1cc(OC)cc(-c2nnc(SCC(=O)NCc3cccs3)o2)c1,.,.,.,89,.
CCOC(=O)N1CCC(NC(=O)C2CCCN(S(=O)(=O)c3cccc4nsnc34)C2)CC1 (stereo not given),.,.,.,.,.
O=C(COc1ccc(/C=N/NS(=O)(=O)c2ccccc2)cc1)NCc1ccccc1,.,.,.,.,.
Cc1nc2ccc(NC(=O)c3ccc(S(=O)(=O)N4CCOCC4)cc3)cc2s1,.,/,.,.,.
O=C(Nc1sc2c(c1C(=O)O)CCC2)c1cccs1,.,/,.,85,70
O=C(CNC(=O)c1ccc([N+](=O)[O-])cc1)c1ccccc1,.,.,.,.,.
C=CCn1c(SCC(=O)Nc2sc3c(c2C#N)CCC3)nnc1C1COc2ccccc2O1 (stereo not given),.,.,.,.,66
SMILES,CYP2C19 act,Cav32 inh,CYP2C9 activ,CYP2C19 inhib,CYP2C9 inh
Cc1cc2c(=O)n(Cc3ccco3)c(SCC(=O)c3ccc(Cl)s3)nc2s1,.,-4.7,.,57,76
O=C(OCc1ccccc1F)c1ccc2c(c1)-c1ccccc1C2=O,.,.,.,.,.
O=C(COC(=O)c1cccs1)NCc1ccco1,.,.,.,70,.
CCS(=O)(=O)N1CCCC(C(=O)NCCN2CCC(Cc3ccccc3)CC2)C1 (stereo not given),.,/,.,.,.
Nc1nonc1-c1nc2ccccc2[nH]1,.,.,.,.,.
COc1ccc(N(CC(=O)Nc2cc(OC)ccc2OC)S(C)(=O)=O)cc1,/,.,/,/,/
COc1cc(C(=O)OCC(=O)NCc2ccco2)cc(OC)c1OC,.,.,.,.,.
CC(=O)Oc1ccc2ccccc2c1C(NC(=O)Cc1ccccc1)c1ccccc1 (stereo not given),.,.,.,61,67
NC(=O)CSc1nnc(Cc2csc(Nc3ccc(F)cc3)n2)n1Cc1ccccc1,/,.,/,/,/
CCOC(=O)N1CCN(S(=O)(=O)c2cccc3nonc23)CC1,.,.,.,82,71
CCCc1cc2c(=O)c(-c3ccc4c(c3)OCCO4)c(C)oc2cc1OS(C)(=O)=O,.,.,.,.,.
Cc1ccc(S(=O)(=O)CC2CSc3nc4ccccc4n32)cc1 (stereo not given),.,.,.,68,54
Cc1ccc(N2CCCn3c2nc2c3c(=O)n(CC(=O)OCc3ccccc3)c(=O)n2C)cc1C,.,/,.,.,55
COC(=O)c1c(-c2cccc(C)c2)csc1N,.,.,.,.,.
CCn1c(SCC(=O)Nc2cccc(C)c2)nc2c(c1=O)SC(C)C2 (stereo not given),.,.,.,.,75
O=[N+]([O-])c1cccc(C(=Nc2ccc(Cl)cc2)NO)c1,.,.,.,87.9,71.3
Cn1cnc2c1c(=O)n(CC(O)CO)c(=O)n2C (stereo not given),.,.,.,.,.
Cc1ccc(CN2CCNC2=O)cc1,.,.,.,.,.

# High-throughput results deposited in PubChem by several laboratories.
